# Several values for one entry are separate records, joined by “and”; a condition that tells them apart may be missing. Identical values can stand only once. Compounds without any hit were thinned out: in the full panel of roughly 83,000, 20% have a hit.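 The test compound was applied at a single concentration to cells in 96-well plates for 48 hours, and percent growth was recorded.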 Activity calls are given as the source filed them. Rule for the calls: active = growth percent below 10; inactive = the rest.
# Experiments:
# Assay in all cases: NCI-60 one-dose screen, 48 h (100 = growth as untreated, 0 = no growth, -100 = all killed)
# Details in all cases: 10 µM unless noted
# HCT-15 colon = tested on: HCT-15 colon
# HT29 colon = tested on: HT29 colon
# SNB-19 CNS = tested on: SNB-19 CNS
# U251 CNS = tested on: U251 CNS
# PC-3 prostate = tested on: PC-3 prostate
# SK-MEL-5 melanoma = tested on: SK-MEL-5 melanoma
# UACC-62 melanoma = tested on: UACC-62 melanoma
# LOX IMVI melanoma = tested on: LOX IMVI melanoma
# SK-MEL-28 melanoma = tested on: SK-MEL-28 melanoma
# SK-MEL-2 melanoma = tested on: SK-MEL-2 melanoma
# EKVX NSCLC = tested on: EKVX NSCLC
# SN12C renal = tested on: SN12C renal
# UO-31 renal = tested on: UO-31 renal
# TK-10 renal = tested on: TK-10 renal
# ACHN renal = tested on: ACHN renal
# CAKI-1 renal = tested on: CAKI-1 renal
# A498 renal = tested on: A498 renal
# CCRF-CEM leukemia = tested on: CCRF-CEM leukemia
# MOLT-4 leukemia = tested on: MOLT-4 leukemia
# SNB-75 CNS = tested on: SNB-75 CNS
SMILES,growth (HCT-15 colon),growth (HT29 colon),growth (SNB-19 CNS),growth (U251 CNS),growth (PC-3 prostate),growth (SK-MEL-5 melanoma),growth (UACC-62 melanoma),growth (LOX IMVI melanoma),growth (SK-MEL-28 melanoma),growth (SK-MEL-2 melanoma),growth (EKVX NSCLC),growth (SN12C renal),growth (UO-31 renal),growth (TK-10 renal),growth (ACHN renal),growth (CAKI-1 renal),growth (A498 renal),growth (CCRF-CEM leukemia),growth (MOLT-4 leukemia),growth (SNB-75 CNS)
CCCCCc1cc[n+](CC(=O)c2ccccc2)cc1,99.4% (inactive) and 103% (inactive),99.7% (inactive) and 105% (inactive),93.4% (inactive) and 107% (inactive),103% (inactive) and 105% (inactive),85.6% (inactive) and 91.1% (inactive),96% (inactive) and 89.5% (inactive),98.7% (inactive) and 101% (inactive),93.8% (inactive) and 98.6% (inactive),128% (inactive) and 109% (inactive),101% (inactive) and 104% (inactive),90.4% (inactive),99.8% (inactive) and 103% (inactive),85.6% (inactive) and 91.3% (inactive),120% (inactive) and 101% (inactive),102% (inactive),98.7% (inactive),87.5% (inactive) and 85.7% (inactive),92.2% (inactive) and 99.4% (inactive),104% (inactive) and 109% (inactive),
CCn1c2ccc(N(C)C)cc2c2cc(N(C)C)ccc21,112% (inactive),78.9% (inactive),102% (inactive),93.9% (inactive),72.9% (inactive),97.6% (inactive),91.9% (inactive),96.8% (inactive),,104% (inactive),88% (inactive),104% (inactive),,118% (inactive),99.9% (inactive),98.4% (inactive),86.2% (inactive),85.5% (inactive),96.9% (inactive),99.3% (inactive)
O=C(Nc1ccccc1)OCC(CN1CCCCC1)OC(=O)Nc1ccccc1 (centres undefined),84.9% (inactive) and 99.5% (inactive),69.6% (inactive) and 87.2% (inactive),90.9% (inactive) and 92.8% (inactive),67.7% (inactive) and 91.1% (inactive),75.5% (inactive),60.5% (inactive) and 93.7% (inactive),80.7% (inactive) and 101% (inactive),76.7% (inactive) and 95.2% (inactive),91.5% (inactive) and 105% (inactive),85.6% (inactive) and 108% (inactive),82.5% (inactive),77.5% (inactive) and 94% (inactive),,93.2% (inactive) and 104% (inactive),72.9% (inactive) and 92.8% (inactive),71.6% (inactive) and 86% (inactive),,82.3% (inactive),64.8% (inactive) and 87.9% (inactive),
O=C1C=CC[C@H](/C=C/c2ccccc2)O1,33.4% (inactive) and -52.8% (active),29.8% (inactive) and 28.4% (inactive),66.3% (inactive) and 17.5% (inactive),12.8% (inactive) and -30% (active),20.2% (inactive) and 13% (inactive),31.7% (inactive) and -11.8% (active),81.7% (inactive) and 6.21% (active),5.77% (active) and -35.8% (active),,-21.8% (active) and -43.1% (active),54.5% (inactive) and 56.3% (inactive),55.6% (inactive) and 9.16% (active),38.8% (inactive) and 41% (inactive),,33.4% (inactive) and -36.3% (active),,,12.5% (inactive) and -3.54% (active),3.44% (active) and -22.1% (active),
Cc1cc(O)c(C(C)C)cc1N=O,94.3% (inactive) and 98.9% (inactive),114% (inactive) and 94.1% (inactive),96.1% (inactive) and 99.4% (inactive),97.6% (inactive),109% (inactive) and 97.6% (inactive),99.6% (inactive) and 104% (inactive),99.7% (inactive) and 103% (inactive),88.5% (inactive) and 99.5% (inactive),,103% (inactive) and 111% (inactive),101% (inactive) and 102% (inactive),95.7% (inactive) and 105% (inactive),,101% (inactive) and 99.7% (inactive),95% (inactive) and 91.5% (inactive),,94.8% (inactive) and 95.5% (inactive),90.3% (inactive),98.1% (inactive),96.7% (inactive)
COC1C(OC(N)=O)C(O)C(Oc2ccc3c(O)c(NC(=O)c4ccc(O)c(CC=C(C)C)c4)c(=O)oc3c2C)OC1(C)C (centres undefined),23.6% (inactive) and 96% (inactive),105% (inactive) and 110% (inactive),101% (inactive) and 92.7% (inactive),42.5% (inactive) and 101% (inactive),90.6% (inactive) and 93.8% (inactive),103% (inactive) and 98.2% (inactive),103% (inactive) and 97.9% (inactive),99.7% (inactive) and 98.4% (inactive),108% (inactive),105% (inactive) and 111% (inactive),109% (inactive),106% (inactive) and 97.3% (inactive),107% (inactive) and 96.9% (inactive),,23.8% (inactive) and 101% (inactive),85.9% (inactive) and 101% (inactive),106% (inactive) and 70.8% (inactive),90% (inactive) and 59.2% (inactive),75.4% (inactive) and 93.5% (inactive),
